High-throughput results from PubChem.
The sample as a whole holds a higher share of hits than the screen did.
LmPK inhibitor: qHTS Assay for Inhibitors of Leishmania Mexicana Pyruvate Kinase (LmPK); Q27686; purified LmPK, Kinase-Glo ATP luminescence, 1 h; Potency, µM (highest dose often 57.5 µM), without a hit: at the highest dose activity change, negative = inhibition, usual class: inhibitors; 290,000 tested, 0.37% active; AID 1721, 2009; also: potency is read from the fitted curve at half-maximal effect; % is scaled to controls: 0 for no effect and ±100 for the full control effect
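Kinase-Glo luminescence read after 1 h RT reaction of 0.1 nM LmPK with 0.5 mM PEP and 0.1 mM ADP. Activity scaled between uninhibited and enzyme-free controls.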
TbPYK inhibitor: qHTS of Trypanosoma Brucei Inhibitors; 410,000 tested, 0.12% active; pyruvate kinase (Trypanosoma brucei), Q57TT1; TbPYK enzyme, Kinase-Glo Plus ATP luminescence, 45 min; AID 624173, 2012; Potency, µM (top dose mostly 76.8 µM), inactives show at the top dose activity, negative = inhibition, hits mostly inhibitors; also: potency is read from the fitted curve at half-maximal effect; % is scaled to controls: 0 for no effect and ±100 for the full control effect; nearly all actives have a fitted effect of over 50% in size
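Screened from lowest to highest concentration, compounds were pinned into TbPYK/substrate mixtures, and ADP (130 uM final) was added. Plates sat at room temperature for 45 min prior to Kinase-Glo Plus detection by luminescence.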
Cycloheximide cs: Cycloheximide Counterscreen for Small Molecule Inhibitors of Shiga Toxin; cell reporter, cycloheximide protein synthesis inhibition counterscreen; 300,000 tested, 12% active; max response, %; in the data active = max response mostly above about 13%, no sharp cut-off; inactive = mostly below about 14%; also: read at 38.3 µM for the half of the compounds with a filed dose; 0% is about no effect
RE007 growth inh: qHTS Assay for Inhibitors of the HIV-1 protein Vpr. S. pombe RE007 Vpr strain, BacTiter-Glo ATP luminescence, 24 h. Potency, µM (doses to about 92.2 µM), for inactives: at the highest dose activity change, negative = less growth, actives largely listed as inhibitors. 360,000 tested, 0.21% active; active = well fitted falling curve with a large enough effect; inconclusive = small, poorly fitted or top-dose-only effect; inactive = no such curve, though single readings can be large or run the other way; also: potency is read from the fitted curve at half-maximal effect; % is scaled to controls: 0 for no effect and ±100 for the full control effect; nearly all actives have a fitted effect of over 50% in size
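Fission yeast RE007 carrying one integrated HIV-1 vpr copy, seeded at OD 0.01 in PMG+AL medium with 23 nL pinned compound. Grown 24 h at 30 degrees; viability read by BacTiter-Glo luminescence after 5 min.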
Shiga inhibitor: A qHTS for Small Molecule Inhibitors of Shiga Toxin. Vero cells, Shiga toxin protein synthesis inhibition reporter. inhibition, % at 38.7 µM. 290,000 tested, 9.2% active; in the data active = inhibition mostly above about 28%, no sharp cut-off; inactive = mostly below about 43%; also: 0% is about no effect
FBPA Giardia inh: qHTS Assay for Inhibitors of Fructose-1,6-bisphosphate Aldolase from Giardia Lamblia; A8B2U2; purified Giardia FBPA; Potency, µM (doses to about 59.6 µM), inactives show top-dose activity, negative = inhibition, hits mostly inhibitors; 290,000 tested, 0.71% active; also: potency is read from the fitted curve at half-maximal effect; % is scaled to controls: 0 for no effect and ±100 for the full control effect; nearly all actives have a fitted effect of over 55% in size
Target sequence (A8B2U2 whole entry, looked up): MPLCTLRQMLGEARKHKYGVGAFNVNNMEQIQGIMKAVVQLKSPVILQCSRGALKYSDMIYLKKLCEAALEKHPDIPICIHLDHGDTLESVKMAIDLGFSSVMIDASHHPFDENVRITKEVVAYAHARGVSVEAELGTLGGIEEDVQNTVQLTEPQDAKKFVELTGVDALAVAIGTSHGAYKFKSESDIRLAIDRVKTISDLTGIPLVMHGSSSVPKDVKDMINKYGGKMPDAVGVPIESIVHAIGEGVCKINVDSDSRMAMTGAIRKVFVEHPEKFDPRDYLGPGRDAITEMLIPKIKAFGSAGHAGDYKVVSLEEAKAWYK
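Giardia FBPA (40 nM reagent) was preincubated 10 min at RT with compound (up to 57.5 uM final), then substrate plus GAPDH/TPI/NAD/arsenate coupling system with diaphorase/resazurin was added; resorufin fluorescence (525/598 nm) was read after 20 min.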
Numbers without * were called inactive; ? = inconclusive; / = no result given; + = active, no number; ! = a repeat was not active; [ ] = remark or other dose. Unless noted, calls follow the shape of the dose curve; as a rule, active = well fitted curve in the direction sought with a large enough effect; inconclusive = small, poorly fitted or top-dose-only effect, or another doubt; inactive = no such curve, though single readings can be large; an effect the other way counts as inactive or inconclusive.

SMILES | LmPK inhibitor | TbPYK inhibitor | Cycloheximide cs | RE007 growth inh | Shiga inhibitor | FBPA Giardia inh
CCn1nc(C(=O)Nc2ccc(C)c(C)c2)c(Cl)c1Cl | 6% | 7% | 14 | -10% | -2 | 4%
CCC(=O)Nc1cccc(C(=O)c2ccccc2)c1 | -1% | -2% | 11* | -7% | 2 | 5%
CCc1ccc(NC(=O)CSc2ccccn2)cc1 | 4% | -1% | 40* | -15% | 64 | -8%
CC(C)(C)c1ccc(NC(=O)c2c(F)cccc2Cl)cc1 | 3% | -1% | 31* | ? | 55* | -24%
COCC(=O)Nc1ccc(C(C)C)cc1 | 6% | 0% | 37* | 0% | 110* | 3%
COCCCn1c(=O)c2sccc2n2c(CCCC(=O)N(C)Cc3ccco3)nnc12 | 1% | -3% | -1 | 19% | -9 | 15%
Cc1c([N+](=O)[O-])c(C(=O)Nc2ccc3c(c2)OCCO3)nn1C | 14µM* | ? | 52* | -9% | 85* | 4%
COc1ccc(Cc2nnc(NC(=O)Nc3ccc(C)cc3)s2)cc1OC | 6% | 2% | 15* | -2% | 43* | 4%
Clc1ccc(SCc2cn3ccccc3n2)cc1 | -1% | 6% | 37* | -3% | 54* | 1%
N#CC1=C(Nc2ccc(Br)cc2)CCC1 | 1% | 9% | -1 | -3% | 23 | ?
Cc1ccc(OCC(=O)Nc2ccccc2F)cc1C | -8% | -15% | 36* | 28% | 81* | 2%
COc1ccc(CN(C)CC(=O)N2CCc3ccccc3C2)cc1 | 11% | 1% | -2 | 4% | -14 | 0%
CC1(C(=O)Nc2cccc(OC(F)(F)F)c2)Cc2c(-c3ccc(C(N)=O)cc3)ccnc2O1 (stereo unspecified) | / | -4% | / | 1% | / | /
CCC(=O)Nc1cc(-c2nc3ccccc3s2)c(Cl)cc1Cl | / | -13% | / | / | / | /
O=C(NCCc1ccccc1)c1cccc(N2CCCC2=O)c1 | -13% | 1% | 33* | 6% | 30* | /
COc1ccc(NC(=O)c2ccc(COCC(F)(F)C(F)F)cc2)cc1OC | 0% | 11% | 10 | -5% | 8 | -3%
CCn1c(COc2ccccc2OC)nc2ccccc21 | -7% | -1% | 13* | -3% | 12 | -10%
CC(/C=C/c1ccccc1)=N\NC(=O)CSc1ccccn1 | 2% | -7% | 0 | -12% | 14 | -9%
CN1CCSc2ccc(C(=O)NCc3cccc(F)c3)cc21 | 1% | -14% | 13* | 0% | 17 | -1%
CCOC(=O)c1c(/N=C/c2c(O)n(-c3ccccc3F)c(=S)[nH]c2=O)sc2c1CCCC2 | 3% | -22% | 9 | -17% | -5 | 18µM*
O=C(Cc1cccs1)Nc1ccccc1 | 0% | 0% | 4 | -22% | 30 | -5%
C/C(=N/NC(=O)c1cccc(N2CCCC2=O)c1)c1ccc(Br)cc1 | -10% | 3% | -2 | 1% | 8 | 4%
CC(C)Oc1ccc(C(=O)N2CCC(c3nc4ccccc4o3)CC2)cc1 | / | 5% | / | / | / | /
Cc1ccc(C(=O)COc2ccccc2-c2ccccc2)cc1C | 2% | 2% | -2 | -16% | 23 | 12%
CCc1cc(C(=O)Nc2sc(C)c(CC)c2C#N)no1 | / | -1% | / | / | / | /
SMILES | LmPK inhibitor | TbPYK inhibitor | Cycloheximide cs | RE007 growth inh | Shiga inhibitor | FBPA Giardia inh
CN(CCC1CCCCO1)C(=O)CCc1nnc(C2CCCCC2)o1 (stereo unspecified) | 2% | 3% | 31* | 17% | 40* | 0%
COc1ccc(-n2c(=O)c3sc4ccccc4c3n(Cc3ccccc3C)c2=O)cc1OC | / | -7% | / | / | / | /
C=CCn1cccc(C(=O)Nc2ccc(OC)cc2)c1=O | -9% | -5% | 48* | -6% | 62* | 1%
CCN(CC)S(=O)(=O)c1cccc(C(=O)NCC2CCCCC2)c1 | 1% | -7% | -4 | -5% | 13 | 13%
O=C(Nc1ccccc1F)c1ccc(Br)o1 | -17% | -11% | 55* | -9% | +! | 0%[89.2 µM]
O=c1ccn(Cc2ccccc2)c2ccccc12 | 3% | -1% | 1 | 15% | 24 | 1%
CCCOC(=O)/C(=C\C=C\c1ccccc1)NC(=O)c1ccccc1 | 9% | 2% | 16* | -5% | 15 | -2%
COc1cc(/C=C(\C#N)c2nc3ccc(C)cc3[nH]2)ccc1OC(C)C | / | 9% | / | / | / | /
N#CC1=C(N)Oc2c(ccc3ccccc23)C1c1ccsc1 (stereo unspecified) | 4% | 3% | 20* | 2% | 57* | ?
c1ccc(N/N=C2\CCCc3ccccc32)nc1 | -8% | 0% | 18 | -10% | 7 | -2%
COc1cccc(-c2nnn(CCc3nn[nH]n3)n2)c1 | -1% | 1% | -3 | 0% | 8 | -6%
COc1ccc(C(=O)Nc2ccc(NC(=O)c3ccccc3OC)nc2)cc1 | 0% | 2% | 6 | -3% | 8 | -15%
CC(=O)c1cccc(NC(=S)Nc2cccc3ccccc23)c1 | -1% | -13% | 44* | -7% | 83* | -25%
CN(Cc1nc2c(s1)CCCC2)C(=O)CCc1nnc(-c2ccccc2)o1 | -1% | -1% | 23* | -2% | 61* | 3%
CSc1ccccc1OCc1cc(C(=O)N(C)Cc2nonc2C)no1 | 2% | 3% | 59* | -8% | 189* | 4%
Fc1ccc(-c2nnn(Cc3ccc(F)cc3Cl)n2)cc1 | -1% | -2% | 24* | -10% | 105* | 4%
CC(=O)Nc1nnc(SCc2cccc(F)c2)s1 | -3% | -2% | 13 | 7% | 21* | 6%
O=C(NCCC(=O)N1CCCC1)c1ccccc1Cl | -1% | -3% | 18* | -11% | 19 | /
CCCOc1ccc(CNC(=O)C(CC)n2nc(C)c3sc4ccccc4c3c2=O)cc1 (stereo unspecified) | / | -7% | / | / | / | /
Cc1nc2ccccn2c1C(=O)NCc1ccc2c(c1)OCO2 | 1% | -3% | 11 | 5% | 36 | 2%
Cc1cccc2sc(NC(=O)CCNC(=O)c3ccco3)nc12 | / | 3% | / | -15% | / | /
Cc1c(C(N)=O)sc2nc(-c3ccccc3)cn12 | 3% | -1% | 36* | 21% | 87* | 3%
O=C(Nc1cccc(Cl)c1)c1nc[nH]c1C(=O)N1CCc2ccccc2C1 | / | -1% | / | 1% | / | /
